In PubChem BioAssay (Tox21):
Where “and” joins values, the source holds several entries; their conditions need not be identical. Equal entries are not always repeated. Results filed as inconclusive are left out. Entries that show only a call come without a potency. A structure can be active in one record and inactive in another. Calls of active or inactive are those of the source. Unless noted, calls follow the shape of the dose curve; as a rule, active = well fitted curve in the direction sought with a large enough effect in the repeat runs; inconclusive = weak or mixed curves; inactive = no such curve, though single readings can be large; an effect the other way counts as inactive or inconclusive.

Key:
[1] = qHTS assay for identifying genotoxic compounds that show differential cytotoxicity against isogenic chicken DT40 cell lines with known DNA damage response pathways - wild type cell line (AID 743012); also: nearly all actives have a fitted effect of over 60% in size; also: potency is read from the fitted curve at half-maximal effect
In short: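 Luminescent ATP viability signal (CellTiter-Glo, 30 min RT) recorded after wild type DT40 cells were incubated with compounds for 40 h at 37 C/5% CO2.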

[2] = qHTS assay for identifying genotoxic compounds that show differential cytotoxicity against isogenic chicken DT40 cell lines with known DNA damage response pathways - Rad54/Ku70 mutant cell line (AID 743015); also: nearly all actives have a fitted effect of over 60% in size; also: potency is read from the fitted curve at half-maximal effect
[3] = qHTS assay to identify small molecule antagonists of the androgen receptor (AR) signaling pathway - cell viability counter screen (AID 743033; also: nearly all actives have a fitted effect of over 45% in size; also: potency is read from the fitted curve at half-maximal effect)
[4] = qHTS assay to identify small molecule antagonists of the androgen receptor (AR) signaling pathway using the MDA cell line - cell viability counter screen (AID 743041; also: nearly all actives have a fitted effect of over 45% in size; also: potency is read from the fitted curve at half-maximal effect)
In short: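 Cytotoxicity counter screen: MDA-kb2 AR-luc cells, compound + R1881, 16 h, 37C, 0% CO2; CellTiter-Fluor added at 15.5 h, fluorescence read after 30 min.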

[5] = qHTS assay to identify small molecule antagonists of the thyroid receptor (TR) signaling pathway - cell viability counter screen (AID 743064); also: nearly all actives have a fitted effect of over 50% in size; also: potency is read from the fitted curve at half-maximal effect
In short: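 Compounds were tested on GH3.TRE-Luc cells in the presence of T3 at 1 nM final. Following 23.5 h at 37 °C, cell viability was quantified by CellTiter-Fluor.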

[6] = qHTS assay to identify small molecule antagonists of the thyroid receptor (TR) signaling pathway (AID 743065); also: nearly all actives have a fitted effect of over 55% in size; also: potency is read from the fitted curve at half-maximal effect
In short: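 GH3.TRE-Luc rat pituitary cells (two TREs driving luciferase) were dosed with compound, then stimulated with 1 nM T3 (final) for 23.5 h at 37 C. ONE-Glo luminescence was the read-out, with CellTiter-Fluor fluorescence as the cytotoxicity counter-screen.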

[7] = tested on: thyroid hormone receptor (rat, GH3 cells); assay: qHTS assay to identify small molecule agonists of the thyroid receptor (TR) signaling pathway (AID 743066; calls by dose curve)
[8] = molecular target: Estrogen receptor (Homo sapiens) (UniProt P03372); assay: qHTS assay to identify small molecule antagonists of the estrogen receptor alpha (ER-alpha) signaling pathway (AID 743069; active = well fitted curve in the direction sought with a large enough effect in the signal ratio in the repeat runs, not every such curve was filed as active; the % refers to the signal ratio)
In short: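 Beta-lactamase FRET fluorescence is read after 2 hr at room temperature with LiveBLAzer B/G substrate. Before that, ER-alpha-bla HEK293 cells sit 4 hr after plating, then receive compound plus 17beta-estradiol and incubate 18 hr at 37C.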

[9] = qHTS assay to identify small molecule antagonists of the estrogen receptor alpha (ER-alpha) signaling pathway - cell viability counter screen (AID 743074; calls by dose curve;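 also: HEK293 cells carrying ER-alpha-UAS-bla reporter stimulated with 17beta-estradiol; nearly all actives have a fitted effect of over 45% in size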; also: potency is read from the fitted curve at half-maximal effect)
[10] = molecular target: Estrogen receptor (Homo sapiens) (UniProt P03372); assay: qHTS assay to identify small molecule agonists of the estrogen receptor alpha (ER-alpha) signaling pathway (AID 743075; calls by dose curve;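 also: HEK293 GripTite cells with ER-alpha and UAS-driven beta-lactamase reporter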)
[11] = molecular target: Estrogen receptor (Homo sapiens) (UniProt P03372); assay: qHTS assay to identify small molecule agonists of the estrogen receptor alpha (ER-alpha) signaling pathway using the BG1 cell line (AID 743079); also: nearly all actives have a fitted effect of over 20% in size; also: potency is read from the fitted curve at half-maximal effect
[12] = qHTS assay to identify small molecule antagonists of the estrogen receptor alpha (ER-alpha) signaling pathway using the BG1 cell line - cell viability counter screen (AID 743081);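 also: compound given together with 17beta-estradiol as the ER stimulus; nearly all actives have a fitted effect of over 45% in size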; also: potency is read from the fitted curve at half-maximal effect
Aromatase (Homo sapiens) = Aromatase (Homo sapiens) (UniProt P11511); assay: qHTS assay to identify aromatase inhibitors (AID 743083); also: nearly all actives have a fitted effect of over 55% in size; also: potency is read from the fitted curve at half-maximal effect
[13] = qHTS assay to identify aromatase inhibitors - cell viability counter screen (AID 743084);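 also: cells stimulated with testosterone during compound exposure; nearly all actives have a fitted effect of over 55% in size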; also: potency is read from the fitted curve at half-maximal effect
[14] = qHTS assay for identifying genotoxic compounds that show differential cytotoxicity against isogenic chicken DT40 cell lines with known DNA damage response pathways - Rev3 mutant cell line (AID 743014); also: nearly all actives have a fitted effect of over 55% in size; also: potency is read from the fitted curve at half-maximal effect
[15] = qHTS assay to identify small molecule antagonists of the estrogen receptor alpha (ER-alpha) signaling pathway using the BG1 cell line (AID 743080; calls by dose curve;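 also: BG1 cells stimulated with 17beta-estradiol alongside compound; nearly all actives have a fitted effect of over 25% in size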)
In short: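 Endogenous full-length ER-alpha in BG1-Luc-4E2 cells drives a stably integrated 4×ERE luciferase gene; compounds were tested against 17beta-estradiol over 21.5 h, with luminescence and multiplexed viability fluorescence recorded.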

[16] = molecular target: Androgen receptor (Homo sapiens) (UniProt P10275); assay: qHTS assay to identify small molecule antagonists of the androgen receptor (AR) signaling pathway (AID 743035; active = well fitted inhibition curve with a large enough effect in the signal ratio in the repeat runs, not every such curve was filed as active; the % refers to the signal ratio; also: potency is read from the fitted curve at half-maximal effect)
In short: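 Quantitative HTS of the Tox21 10K library used HEK293 AR-UAS-bla cells stimulated with R1881 alongside compound for 16 h at 37C, followed by beta-lactamase FRET detection (LiveBLAzer B/G, 2 h, RT).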

[17] = molecular target: Androgen receptor (Homo sapiens) (UniProt P10275); assay: qHTS assay to identify small molecule agonists of the androgen receptor (AR) signaling pathway using the MDA cell line (AID 743040; also: nearly all actives have a fitted effect of over 20% in size; also: potency is read from the fitted curve at half-maximal effect); conditions: MDA-kb2 AR-luc cells, MMTV luciferase, 16 h; activity change: at 70.3 µM (top of the series), stronger effect = higher value
In short: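 Luciferase read-out, ONE-Glo, 30 min RT. Cells: MDA-kb2 AR-luc, MMTV promoter with AR and GR response elements. Compound exposure 16 h, 37C, 0% CO2, after 5 h pre-incubation. qHTS agonist mode.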

[18] = molecular target: Androgen receptor (Homo sapiens) (UniProt P10275); assay: qHTS assay to identify small molecule antagonists of the androgen receptor (AR) signaling pathway using the MDA cell line (AID 743042; also: nearly all actives have a fitted effect of over 55% in size)
In short: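 MDA-kb2 breast carcinoma cells carrying MMTV-luciferase (AR/GR responsive) were co-treated with compounds and the agonist R1881 for 16 h at 37C. Inhibition read as ONE-Glo luminescence; CellTiter-Fluor fluorescence measured in parallel for cytotoxicity.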

Sequence of Androgen receptor (Homo sapiens) (P10275 whole entry, looked up): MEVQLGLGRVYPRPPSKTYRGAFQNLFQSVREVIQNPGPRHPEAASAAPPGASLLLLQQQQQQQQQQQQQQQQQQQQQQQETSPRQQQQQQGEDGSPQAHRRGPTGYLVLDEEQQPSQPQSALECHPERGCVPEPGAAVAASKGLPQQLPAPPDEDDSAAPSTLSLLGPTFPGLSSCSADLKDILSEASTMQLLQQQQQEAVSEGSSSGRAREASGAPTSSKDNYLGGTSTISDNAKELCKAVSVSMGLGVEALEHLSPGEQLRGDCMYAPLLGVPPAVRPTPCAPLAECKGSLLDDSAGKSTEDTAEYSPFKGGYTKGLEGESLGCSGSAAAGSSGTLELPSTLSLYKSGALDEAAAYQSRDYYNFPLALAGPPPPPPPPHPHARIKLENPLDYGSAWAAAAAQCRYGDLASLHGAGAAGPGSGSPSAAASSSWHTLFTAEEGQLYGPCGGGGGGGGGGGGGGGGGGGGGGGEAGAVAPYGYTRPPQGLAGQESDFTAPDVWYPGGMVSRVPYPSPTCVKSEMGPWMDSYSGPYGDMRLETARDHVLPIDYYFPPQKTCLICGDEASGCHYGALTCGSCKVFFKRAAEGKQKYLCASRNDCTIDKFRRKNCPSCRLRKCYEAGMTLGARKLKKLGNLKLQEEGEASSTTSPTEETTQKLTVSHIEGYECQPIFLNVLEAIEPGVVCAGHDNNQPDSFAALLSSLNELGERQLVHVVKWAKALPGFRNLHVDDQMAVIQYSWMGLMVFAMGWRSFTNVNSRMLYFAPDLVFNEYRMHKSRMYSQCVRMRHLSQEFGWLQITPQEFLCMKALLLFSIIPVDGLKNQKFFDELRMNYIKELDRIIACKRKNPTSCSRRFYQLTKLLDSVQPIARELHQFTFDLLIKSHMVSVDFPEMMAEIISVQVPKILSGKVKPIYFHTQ
Sequence of Estrogen receptor (Homo sapiens) (P03372 whole entry, looked up): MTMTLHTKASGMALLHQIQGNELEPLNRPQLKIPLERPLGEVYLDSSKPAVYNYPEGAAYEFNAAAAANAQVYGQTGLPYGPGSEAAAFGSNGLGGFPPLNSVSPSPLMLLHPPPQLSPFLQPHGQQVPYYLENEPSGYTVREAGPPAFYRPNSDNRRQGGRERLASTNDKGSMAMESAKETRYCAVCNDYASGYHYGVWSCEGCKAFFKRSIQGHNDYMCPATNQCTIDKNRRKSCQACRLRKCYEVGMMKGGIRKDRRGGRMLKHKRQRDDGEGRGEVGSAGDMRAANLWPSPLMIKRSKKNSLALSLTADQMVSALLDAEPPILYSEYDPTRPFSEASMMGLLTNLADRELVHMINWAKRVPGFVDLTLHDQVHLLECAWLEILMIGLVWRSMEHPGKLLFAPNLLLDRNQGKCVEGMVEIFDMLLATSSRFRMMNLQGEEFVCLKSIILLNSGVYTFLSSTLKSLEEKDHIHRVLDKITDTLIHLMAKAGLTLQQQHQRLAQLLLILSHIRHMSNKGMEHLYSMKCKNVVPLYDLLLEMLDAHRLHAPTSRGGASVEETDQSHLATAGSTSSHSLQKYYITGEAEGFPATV
Sequence of Aromatase (Homo sapiens) (P11511 whole entry, looked up): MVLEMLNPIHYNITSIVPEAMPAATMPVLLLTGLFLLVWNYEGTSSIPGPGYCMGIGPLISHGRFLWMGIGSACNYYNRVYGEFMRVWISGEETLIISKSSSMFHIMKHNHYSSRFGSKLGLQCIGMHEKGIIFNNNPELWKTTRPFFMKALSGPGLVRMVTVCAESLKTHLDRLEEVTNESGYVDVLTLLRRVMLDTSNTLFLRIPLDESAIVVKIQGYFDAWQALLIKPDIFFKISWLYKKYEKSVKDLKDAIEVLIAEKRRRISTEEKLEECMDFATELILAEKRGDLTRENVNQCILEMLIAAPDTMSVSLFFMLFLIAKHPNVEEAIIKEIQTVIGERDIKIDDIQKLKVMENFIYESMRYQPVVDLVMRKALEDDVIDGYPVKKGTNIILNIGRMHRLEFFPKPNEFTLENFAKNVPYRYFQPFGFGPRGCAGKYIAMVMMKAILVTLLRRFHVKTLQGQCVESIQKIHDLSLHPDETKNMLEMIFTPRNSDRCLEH

Row | SMILES | Potency [1] | Potency [2] | Potency [3] | Potency [4] | Potency [5] | Potency [6] | Potency [7] | Potency [8] | Potency [9] | Potency [10] | Potency [11] | Potency [12] | Potency (Aromatase (Homo sapiens)) | Potency [13] | Potency [14] | Potency [15] | Potency [16] | Potency [17] | Potency [18]
1 | CN1CC[C@]23c4c5ccc(O)c4O[C@H]2[C@@H](O)CC[C@H]3[C@H]1C5 | inactive | inactive | inactive | inactive | inactive | inactive | inactive | inactive | inactive | inactive | inactive | inactive | inactive | inactive |  |  |  |  | 
2 | C=CC(=O)OCC | inactive | inactive | inactive |  |  | inactive | inactive |  | inactive | inactive | inactive | inactive | inactive | inactive | inactive | inactive |  |  | 
3 | CC(=O)NNc1ccccc1 | 1.52 µM (active) | 1.71 µM (active) |  | inactive |  | 4.82 µM (active) | inactive |  | inactive |  |  | inactive | inactive | inactive | 2.15 µM (active) |  | inactive | inactive | inactive
4 | CCCCOC(=O)CCC(=O)OCCCC | inactive | inactive | inactive | inactive | inactive | inactive | inactive |  | inactive |  |  | inactive | inactive | inactive | inactive |  |  |  | 
5 | CC(C)[C@@H](C(=O)O[C@@H](C#N)c1cccc(Oc2ccccc2)c1)c1ccc(Cl)cc1 | inactive |  | inactive | inactive | inactive |  | inactive |  |  |  |  | inactive | inactive | inactive | inactive and 54.5 µM (active) |  |  |  | 
6 | O=P(OCC(Br)CBr)(OCC(Br)CBr)OCC(Br)CBr (stereo not drawn) | 41.1 µM (active) |  |  | inactive | 43.8 µM (active) and 51.7 µM (active) | 27.7 µM (active) and 23.1 µM (active) | inactive |  | inactive | inactive | inactive | inactive | 61.9 µM (active) | inactive | 55.2 µM (active) and 20.6 µM (active) | inactive | 14 µM (active) | inactive | 
7 | O=[N+]([O-])/C=C/c1ccccc1 |  |  |  | inactive | 13.9 µM (active) and 9.69 µM (active) | 12.4 µM (active) and 7.7 µM (active) | inactive |  | inactive |  |  | inactive | 27.8 µM (active) | 31.1 µM (active) and 54.5 µM (active) |  |  |  |  | 
8 | CC(C)CCCCCCCOC(=O)c1ccccc1C(=O)OCCCCCCCC(C)C | inactive | inactive | inactive | inactive | inactive | inactive |  |  | inactive |  |  | inactive | inactive | inactive |  |  |  |  | 
9 | [Cl-].[Cl-].[Hg+2] | 841 nM (active) and 3.84 µM (active) and 193 nM (active) |  | 9.52 µM (active) and 1.54 µM (active) and 9.77 µM (active) | 24.8 µM (active) and 54.2 µM (active) and 61.1 µM (active) | 1.33 µM (active) and 1.36 µM (active) and 243 nM (active) | 841 nM (active) and 1.21 µM (active) and 193 nM (active) |  |  | 24.4 µM (active) |  |  | 54.2 µM (active) and inactive | 13.3 µM (active) and 1.36 µM (active) and 15.4 µM (active) | 10.6 µM (active) and 1.08 µM (active) and 12.2 µM (active) | 2.66 µM (active) and 1.92 µM (active) and 386 nM (active) |  |  |  | 
10 | COc1cc(C[C@@H](C)N)c(OC)cc1Br | 70.4 µM (active) |  | inactive | inactive | 62.8 µM (active) | 56 µM (active) | inactive | inactive |  | inactive | inactive | inactive |  | inactive |  | inactive |  |  | 
11 | CC(Oc1cccc(Cl)c1)C(=O)O (stereo not drawn) | inactive | inactive | inactive | inactive |  | inactive | inactive |  | inactive |  |  | inactive | inactive | inactive | inactive |  |  |  | 
12 | C[N+](C)(C)CC1CO1 (stereo not drawn) |  |  | inactive | inactive | inactive | inactive | inactive |  | inactive | inactive | inactive | inactive | inactive | inactive | 13.7 µM (active) |  | inactive | inactive | inactive
13 | CCN(C(C)=O)c1cccc(-c2ccnc3c(C#N)cnn23)c1 | inactive | inactive | inactive | inactive | inactive | inactive | inactive |  | inactive | inactive | inactive | inactive | inactive | inactive | inactive | inactive |  |  | 
14 | CCOc1cccc(C2(N3CCN(c4ccccc4)CC3)CCC(C)CC2)c1 (stereo not drawn) | inactive |  | inactive | inactive |  | inactive | inactive | inactive |  | inactive | inactive | inactive | inactive | inactive |  |  |  |  | 
15 | CN(C1CCCCC1)C1CCCCC1 |  | 17.2 µM (active) | inactive | inactive | inactive | inactive | inactive |  | inactive | inactive | inactive | inactive | inactive | inactive | 9.69 µM (active) | inactive | inactive | inactive | inactive
16 | C[C@]12CC[C@H]3[C@@H](CCC4=CC(=O)CC[C@@H]43)[C@@H]1CC[C@@H]2OC(=O)CCc1ccccc1 |  | inactive | inactive | inactive | inactive |  | inactive |  | inactive |  |  |  |  | inactive | inactive |  |  |  | 
17 | CN1C(=O)CN=C(c2ccccc2)c2cc([N+](=O)[O-])ccc21 | inactive |  | inactive | inactive |  |  | inactive |  | inactive | inactive |  | inactive | inactive |  | inactive |  |  | 1.88 µM (active) | inactive
18 | CC(Cc1ccccc1)NCc1ccccc1Cl (stereo not drawn) | 18.8 µM (active) | 18.8 µM (active) | inactive | inactive |  | inactive | inactive | inactive | inactive | inactive | 26.6 µM (active) | inactive | inactive | inactive | 15 µM (active) |  |  |  | 
